Experimental data reported in PubChem BioAssay (NCATS).
Results filed as inconclusive are left out. The source made the active and inactive calls. Calls follow the shape of the dose curve; as a rule, active = well fitted inhibition curve with a large enough effect; inconclusive = small, poorly fitted or top-dose-only effect; inactive = flat fitted curve, though single readings scatter.

The compounds below were run against Dual specificity protein kinase CLK4 (Homo sapiens) (UniProt Q9HAZ1) (assay: qHTS Assay for Inhibitors of CDC-like Kinase 4 (ADP-Glo Assay) (AID 1771; also: nearly all actives have a fitted effect of over 70% in size)). Conditions: recombinant CLK4, ADP-Glo luminescence; series mostly up to 80 µM; activity change, negative = inhibition: at the top concentration.
Experimental: NIH Molecular Libraries Probe Production Centers Network [MLPCN] NIH Chemical Genomics Center [NCGC] MLPCN Grant: 1R03MH084827-01 Assay Submitter (PI): Tom Misteli NCGC Assay Overview: Clk4 (Invitrogen, cat# PV3839) was assayed using ATP and the RS repeat peptide (AnaSpec cat # 61722) as substrates. In the assay, the ADP levels were detected using Promega ADP-Glo technology wherein the remaining ATP from the kinase reaction is first depleted with an ATPase reagent followed by a reagent that contains and enzyme which converts the ADP produced to ATP as well as Ultra-Glo luciferase and D-luciferin which generates a bioluminescence signal from the ATP. The positive control for the assay was TG003 (Sigma-Aldrich, cat# 300801-52-9) which has been described as an inhibitor of Clk 4[1].
NCGC Assay Protocol Summary: Two uL/well of substrate-buffer solution (100 uM RS peptide, 1 uM ATP, 1x ADP-Glo Buffer A, 2 mM MgCl2, 0.5 mM EGTA, 2.5 mM DTT, 0.01% Triton X-100, final concentrations) was dispensed into 1536-well plates (Greiner, solid white, medium binding assay plates) with the Aurora Discovery BioRAPTR Flying Reagent Dispenser (FRD; Beckton-Dickenson). Twenty-three nanoliter of compound and control solutions were transferred to the assay plate using a Kalypsys pin-tool followed by 0.5 uL/well Clk4-buffer solution (25 nM Clk4, 1x ADP-Glo Buffer A, 2 mM MgCl2, 0.5 mM EGTA, 2.5 mM DTT, 0.01% Triton X-100 final concentration) dispensing for a total kinase reaction volume of 2.5 uL/ well. After 1 hr of room-temperature incubation, 2.5 uL ADP-Glo reagent was added and incubated at room temperature for 45 min to stop the kinetic reaction and degrade residual ATP. The ADP product was then converted to ATP by adding 5 uL per well of ADP-Glo Reagent II to yield a total assay volume of 10 uL/ well. Luminescence was detected after 30 min room temperature incubation with the Perkin Elmer Viewlux.
% is scaled to controls: 0 for no effect and ±100 for the full control effect; potency is read from the fitted curve at half-maximal effect.

Chain of Dual specificity protein kinase CLK4 (Homo sapiens) (Q9HAZ1 whole entry, looked up): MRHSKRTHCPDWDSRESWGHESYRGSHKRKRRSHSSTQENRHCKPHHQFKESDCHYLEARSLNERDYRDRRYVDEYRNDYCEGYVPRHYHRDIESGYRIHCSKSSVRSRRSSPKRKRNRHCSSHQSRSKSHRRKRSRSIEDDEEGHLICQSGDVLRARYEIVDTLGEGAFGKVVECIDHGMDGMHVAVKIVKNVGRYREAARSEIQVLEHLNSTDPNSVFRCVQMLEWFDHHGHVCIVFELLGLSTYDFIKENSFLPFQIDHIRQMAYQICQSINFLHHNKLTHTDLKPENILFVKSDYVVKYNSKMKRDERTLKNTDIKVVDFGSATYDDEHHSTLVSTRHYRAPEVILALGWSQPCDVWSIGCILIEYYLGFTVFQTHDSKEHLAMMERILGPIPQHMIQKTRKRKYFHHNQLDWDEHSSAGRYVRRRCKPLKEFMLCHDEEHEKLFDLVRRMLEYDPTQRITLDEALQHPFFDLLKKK

SMILES | activity change, negative = inhibition | Potency
COCCn1c(=O)c(CCc2ccccc2)nc2cnc(N(C)C)nc21 | 8.04% (inactive) | 
COc1ccccc1CNc1ncncc1-c1ccccc1C(F)(F)F | -2.68% (inactive) | 
FC(F)(F)c1ccccc1-c1nc(NCc2cccnc2)c2ccccc2n1 | -22.5% (inactive) | 
Cc1noc(C)c1-c1nc(N2CCN(C)CC2)c2ccccc2n1 |  | 28.2 µM (active)
COc1cccc(-c2ccc3ncnc(Nc4ccccc4)c3c2)c1 |  | 2.82 µM (active)
Cc1nc2cnc(N3CCN(C)CC3)nc2n(CCc2ccccc2)c1=O | -2.32% (inactive) | 
COc1cccc(-c2cncnc2NCCc2c[nH]c3ccc(OC)cc23)c1 |  | 22.4 µM (active)
COCCn1c(=O)c(CCc2ccccc2)nc2cnc(OCc3ccccc3)nc21 | 0.316% (inactive) | 
CN(C)c1ccc(-c2nccc(Nc3ccc(F)cc3)n2)cc1 |  | 14.1 µM (active)
COc1ncc2nc(CCc3ccccc3)c(=O)n(-c3ccccc3)c2n1 | 0.0752% (inactive) | 
N#Cc1ccccc1-c1ccc2ncnc(NCc3cccnc3)c2c1 |  | 5.01 µM (active)
COc1ccc2[nH]cc(CCNc3cc(-c4ccccc4OC)ncn3)c2c1 |  | 25.1 µM (active)
CN(C)c1ncc2nc(CCc3ccccc3)c(=O)n(Cc3cccs3)c2n1 | 0.47% (inactive) | 
COc1ccc2[nH]cc(CCNc3ncnc4ccc(-c5cccc(C#N)c5)cc34)c2c1 |  | 15.8 µM (active)
COc1ccccc1-c1nc(N2CCN(C)CC2)c2ccccc2n1 | -4.61% (inactive) | 
Cc1cccc(CNc2ncncc2-c2ccccc2C)c1 | -6.47% (inactive) | 
Cn1c(=O)c(-c2ccccc2)nc2cnc(N3CCOCC3)nc21 | -12.4% (inactive) | 
COCCn1c(=O)c(-c2ccc(F)cc2)nc2cnc(Nc3cccc(OC)c3)nc21 | 0.59% (inactive) | 
COc1cccc(-c2nc(NCc3cccnc3)c3ccccc3n2)c1 |  | 17.8 µM (active)
COc1ccc(CNc2cc(-c3cccc(NS(C)(=O)=O)c3)ncn2)c(OC)c1 | -26.6% (inactive) | 

SMILES | activity change, negative = inhibition | Potency
COc1cccc(-c2ccc3ncnc(NCc4ccc(OC)cc4OC)c3c2)c1 |  | 3.16 µM (active)
COc1ccc2[nH]cc(CCNc3ncncc3-c3ccoc3)c2c1 |  | 15.8 µM (active)
COc1cccc(Cn2c(=O)c(CCc3ccccc3)nc3cnc(N4CCN(C)CC4)nc32)c1 | -1.7% (inactive) | 
CCNc1ncc2ncc(=O)n(Cc3ccc(F)cc3)c2n1 |  | 6.31 µM (active)
Clc1ccccc1-c1nc(Nc2ccncc2)c2ccccc2n1 |  | 7.94 µM (active)
O=c1c(CCc2ccccc2)nc2cncnc2n1Cc1ccccc1 | -9.58% (inactive) | 
COc1cccc(-c2ccc3ncnc(NCc4cnc(C)cn4)c3c2)c1 |  | 2.51 µM (active)
COc1ccc2[nH]cc(CCNc3ncnc4ccc(-c5ccoc5)cc34)c2c1 |  | 0.708 µM (active)
O=c1c(CCc2ccccc2)nc2cnc(N3CCOCC3)nc2n1-c1ccccc1 | -7.04% (inactive) | 
COc1cccc(-c2nc(NC3CC3)c3ccccc3n2)c1 |  | 7.08 µM (active)
CN(Cc1ccco1)c1cc(-c2ccc3c(c2)OCO3)ncn1 |  | 3.16 µM (active)
COCCn1c(=O)c(-c2cccc(C#N)c2)nc2cnc(Oc3cccc(Cl)c3)nc21 | 6.96% (inactive) | 
Cc1ccccc1-c1ccc2ncnc(-n3ccnc3)c2c1 |  | 7.08 µM (active)
O=c1c(-c2ccccc2)nc2cnc(Oc3ccccc3)nc2n1C[C@H]1CCCO1 | -2.76% (inactive) | 
CN(Cc1ccco1)c1nc(-c2cccnc2)nc2ccccc12 |  | 14.1 µM (active)
COc1ccccc1-c1nc(NC2CC2)c2ccccc2n1 |  | 14.1 µM (active)
CCNc1ncc2nc(C)c(=O)n(CCc3ccccc3)c2n1 |  | 7.94 µM (active)
CN(C)C(=O)c1ccc(-c2nc(Nc3ccccc3)c3ccccc3n2)cc1 |  | 28.2 µM (active)
Cc1nc2cnc(OCc3ccccc3)nc2n(CCc2ccccc2)c1=O | -1.98% (inactive) | 
c1cn(-c2ncnc3ccc(-c4ccoc4)cc23)cn1 |  | 0.199 µM (active)
